A selection: hits, their analogues and other compounds. The true share with any hit is near 1.8%.
TrxR1 substrate: is turned over as a substrate by rat TrxR1. actives 0.01% (n = 390,000). AID 588456. O89049. Potency, µM (titrated, usually from 114 µM), for inactives: at the top dose activity change, negative = substrate turnover. purified TrxR1 substrate turnover, NADPH consumption readout; also: % is scaled to controls: 0 for no effect and ±100 for the full control effect; nearly all actives have a fitted effect of over 50% in size
Target sequence (O89049 whole entry, looked up): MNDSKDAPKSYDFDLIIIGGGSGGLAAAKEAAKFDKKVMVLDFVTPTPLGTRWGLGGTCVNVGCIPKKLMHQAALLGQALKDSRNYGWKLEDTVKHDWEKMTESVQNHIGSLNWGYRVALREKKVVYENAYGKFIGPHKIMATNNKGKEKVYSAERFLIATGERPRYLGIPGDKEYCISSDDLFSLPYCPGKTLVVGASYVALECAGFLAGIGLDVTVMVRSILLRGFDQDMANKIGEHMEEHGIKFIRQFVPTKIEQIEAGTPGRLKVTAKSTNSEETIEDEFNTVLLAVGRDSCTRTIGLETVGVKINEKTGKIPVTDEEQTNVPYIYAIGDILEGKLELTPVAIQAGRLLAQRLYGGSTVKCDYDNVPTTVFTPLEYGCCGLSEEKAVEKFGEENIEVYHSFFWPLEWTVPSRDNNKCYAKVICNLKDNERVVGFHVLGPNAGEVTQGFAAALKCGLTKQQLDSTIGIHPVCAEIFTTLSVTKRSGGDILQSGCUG
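Rat TrxR1, dispensed at 90 nM, was prereduced with 400 uM NADPH (final) for 5 min at ~22 deg C, then incubated with compound 15 min before 400 uM selenite. A first-read NADPH fluorescence drop versus no-compound background flagged substrates.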
rTrxR1 inhibitor: inhibitors of rat thioredoxin reductase 1; recombinant rTrxR1, NADPH fluorescence consumption, selenite substrate; Potency, µM (top dose mostly 114 µM), for the others: at the top dose activity change, negative = inhibition, most hits filed as inhibitors; actives 1% (n = 390,000); also: % is scaled to controls: 0 for no effect and ±100 for the full control effect; nearly all actives have a fitted effect of over 65% in size
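Rat TrxR1 (90 nM in the dispensed reagent) was pre-reduced with 400 uM NADPH for 5 min at room temperature, then incubated with compound for 15 min. After 400 uM selenite was added, NADPH fluorescence (Ex 340/Em 450 nm) was followed for 8 min.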
Vif-APOBEC3F blk: inhibitors of Vif-A3F interaction. Potency, µM (doses to about 46.1 µM), without a hit: at the highest dose activity, negative = active. HeLa A3F-eYFP + Vif (tagged APOBEC3F with the HIV-1 protein that degrades it), YFP fluorescence increase. actives 0.2% (n = 390,000). AID 602313; also: % of control where 0% means no effect; nearly all actives have a fitted effect of over 65% in size
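Fluorescence increase (Ex 488/Em 500-530) after overnight compound treatment at 37 deg C flags inhibition of Vif-driven A3F-eYFP loss in stable HeLa A3F-eYFP/Vif cells seeded overnight beforehand.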
VDR inhibitor: blocks the human vitamin D receptor; P11473; VDR-SRC2-3 peptide fluorescence polarization, 2 h; Potency, µM, inactives show max response, negative = inhibition, most hits filed as inhibitors; actives 0.93% (n = 400,000); also: % is scaled to controls: 0 for no effect and ±100 for the full control effect
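Inhibition of the VDR/SRC2-3 peptide interaction is quantified by fluorescence polarization. Compounds (23 nl, pintool) incubate with the reagents for 2 hours at ambient room temperature.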
Vif-A3G inh: blocks the Vif interaction with human APOBEC3G | actives 0.076% (n = 410,000) | Q9HC16 | Potency, µM (top dose mostly 46.1 µM), for inactives: at the top dose activity, negative = active, hits mostly inhibitors | HeLa A3G-eYFP + Vif (tagged APOBEC3G with the HIV-1 protein that degrades it), YFP fluorescence, overnight; also: % is scaled to controls: 0 for no effect and ±100 for the full control effect; nearly all actives have a fitted effect of over 60% in size
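HeLa cells stably expressing Vif and C-terminally eYFP-tagged A3G, seeded overnight at 37 deg C, then exposed to compound by pintool overnight at 37 deg C. Rise in yellow fluorescence (Ex 488/Em 500-530, Acumen) marks blocked Vif-driven A3G degradation.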
VDR confirm: inhibits human vitamin D receptor, primary hit validation. Potency, µM, most hits filed as inhibitors. AID 602199. shares compounds with VDR inhibitor. VDR-coactivator inhibition assay, qHTS confirmation. actives 89% (n = 840)
VDR FP fluor: blocks human VDR-coactivator binding in fluorescein assay | shares compounds with VDR inhibitor | VDR-coactivator binding, fluorescein fluorescence polarization | actives 48% (n = 840) | AID 602200 | Potency, µM (series often up to 57.1 µM), for the others: top-dose activity change, negative = inhibition, actives largely listed as inhibitors
VDR bla reporter: VDR (human) inhibition, cell-based beta-lactamase validation; shares compounds with VDR inhibitor; VDR beta-lactamase reporter cells, FRET ratio; cells co-treated with VDR agonist LG190178; actives 23% (n = 840); Potency, µM (doses to about 46.1 µM), inactives show at the highest dose activity change, negative = inhibition, hits mostly inhibitors; also: % is scaled to controls: 0 for no effect and ±100 for the full control effect
VDR viability: cytotoxic in counter-screen for VDR inhibitors; shares compounds with VDR inhibitor; cytotoxicity counter-screen, cell viability, qHTS; Potency, µM (highest dose often 48.3 µM), for inactives: top-dose activity change, negative = cytotoxicity, usual class: cytotoxic; actives 18% (n = 840); AID 602204;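 also: plate controls were DMSO for no effect and high-concentration cycloheximide for full effect; nearly all actives have a fitted effect of over 75% in size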
The depositor's hits bear a star; ? = inconclusive; · = not tested or not shown; [ ] = another dose, or the depositor's remark. Calls follow the shape of the dose curve; as a rule, active = well fitted curve in the direction sought with a large enough effect; inconclusive = small, poorly fitted or top-dose-only effect, or another doubt; inactive = no such curve, though single readings can be large; an effect the other way counts as inactive or inconclusive. Potency is read from the fitted curve at half-maximal effect.

SMILES | TrxR1 substrate | rTrxR1 inhibitor | Vif-APOBEC3F blk | VDR inhibitor | Vif-A3G inh | VDR confirm | VDR FP fluor | VDR bla reporter | VDR viability
CC(=O)N1CCN(C(=S)c2ccc(-c3ccc(Cl)cc3)o2)CC1 | -10.5% | -118.2% | -3.6% | 50.1µM* | -2.5% | 26.7* | ? | 26.2% | 5.3%
O=C(Nc1ccc(F)c(F)c1)C1CCCN1S(=O)(=O)c1cccc2nsnc12 (centres undefined) | 6.2% | 34.5% | 3.2% | -11.2% | -3.0% | · | · | · | ·
Cc1cccc(/C=C/C(=O)c2cc(Br)ccc(=O)c2O)c1 | 2.4% | ? | -1.5% | 15.8µM* | -29.6% | 3.77* | 58.2% | ? | ?
CC(C)(C)c1ccc(C(=O)NCC(c2cccs2)S(=O)(=O)c2ccccc2)cc1 (centres undefined) | 0.4%[57.1 µM] | 15.1%[57.1 µM] | 0.7% | 8.5% | 0.1% | · | · | · | ·
Nc1ccccc1Sc1nc2ccccc2[nH]1 | -11.1% | 52.3%[57.1 µM] | ? | 20µM* | -2.0% | 21.2* | 14.1µM* | 5.7% | 6.9%
CCCC1=Nc2cc(C(=O)NC3CCCCC3)ccc2Sc2ccc(C)cc21 | -4.6%[57.1 µM] | 2.7%[57.1 µM] | 2.0% | -11.6% | -34.1% | · | · | · | ·
C/C(CC(=O)Nc1ccccn1)=N\NC(=O)c1ccccc1O | -3.5% | 4.7% | -3.7% | 1.7% | 0.3% | · | · | · | ·
O=C(NCc1cccnc1)/C(=C/c1ccc(-c2ccc(Cl)cc2)o1)S(=O)(=O)c1ccccc1 | -2.0% | 5.01µM* | 0.8% | 22.4µM* | ? | · | · | · | ·
CCCN1C(=O)c2ccccc2NC1c1ccc(OC)c(COc2ccc([N+](=O)[O-])cc2)c1 (centres undefined) | 4.3%[0.0914 µM] | 17.4% | · | -23.1% | 3.0% | · | · | · | ·
COc1ccc(/C=C2\N=C(C)OC2=O)cc1[N+](=O)[O-] | 1.5%[57.1 µM] | ? | 0.0% | 79.4µM* | -5.1% | 10.6* | ? | 29.1% | 14.6%
CC1=C(C#N)C(=O)NC(=O)/C1=C/c1ccc(-c2ccc(S(N)(=O)=O)cc2)o1 | 2.9% | 8.91µM* | -7.8% | 25.1µM* | -6.1% | · | · | · | ·
CN1CCN(C(c2ccc(Br)cc2)c2cc(Cl)c3cccnc3c2O)CC1 (centres undefined) | 3.5% | 8.91µM* | -0.7% | ? | -0.7% | 7.94* | 3.16µM* | 23.1µM* | ?
COc1ccc(C(=O)/C=C/Sc2nc3ccccc3o2)cc1 | -6.4% | 1µM* | 1.5% | 17.8µM* | ? | 5.97* | 3.16µM* | 20.6µM* | 20.6µM*
Cc1nn2c(=O)cc(COC(=O)c3ccc(NC(=O)CCc4ccccc4)cc3)nc2s1 | 0.0%[57.1 µM] | 11.3%[57.1 µM] | 5.2% | -4.9% | 3.1% | · | · | · | ·
O=C(O)c1cc(O)c2c(c1)[C@@H]([C@H]1c3cc(C(=O)O)cc(O)c3C(=O)c3c(O[C@@H]4O[C@H](CO)[C@@H](O)[C@H](O)[C@H]4O)cccc31)c1cccc(O[C@@H]3O[C@H](CO)[C@@H](O)[C@H](O)[C@H]3O)c1C2=O | -7.5%[57.1 µM] | ? | 3.6% | -20.1% | 0.8% | · | · | · | ·
O=C(CSc1nc2cc(S(=O)(=O)N3CCOCC3)ccc2o1)Nc1c(F)cccc1F | -5.7% | ? | -1.1% | 17.8µM* | 1.5% | 10.6* | 7.08µM* | 2.0% | 5.4%
Cc1ccc2[nH]c3c(=O)n(CC(=O)N4CCN(C)CC4)ncc3c2c1 | 1.7% | 35.5µM* | 5.9% | ? | -0.5% | · | · | · | ·
C#CCOCCOCCOCCNc1nc(N2CCN(C(=O)Cn3cc(CCCCN)nn3)CC2)nc(N2CCN(C(=O)[C@H]([C@@H](C)CC)n3cc(CCCN=C(N)N)nn3)CC2)n1 | 2.0% | 13.6% | 2.0% | -19.7% | 0.2% | · | · | · | ·
COc1ccc(NC(=O)N/C=C/c2ccco2)cc1 | 0.2% | ? | -4.6% | 9.3% | 2.0% | · | · | · | ·
O=C1C=C(c2ccccc2)C(=O)N1Nc1ccccc1 | 12.3% | 3.16µM* | 6.3% | ? | ? | 5.62* | 7.94µM* | 20.6µM* | ?
O=C(/C=C/c1cccnc1)c1ccc([N+](=O)[O-])cc1 | 12.1% | -19.2% | ? | ? | -11.8% | 7.94* | 8.91µM* | ? | ?
O=C(CSc1nc2ccc(S(=O)(=O)N3CCOCC3)cc2[nH]1)N1CCOCC1 | -1.9% | -6.0% | -8.4% | 22.4µM* | 0.2% | 3.77* | ? | 9.4% | 13.8%
COC1=C(C)C(O)=C(C(=O)/C=C/c2ccccc2)C(=O)C1(C)C | -7.6%[57.1 µM] | -15.5%[57.1 µM] | 1.5% | 20µM* | ? | 16.8* | 20µM* | ? | -2.6%
CCc1ccc(CNC(=O)CSCc2cnn(-c3ccccc3)c2-n2cccc2)cc1 | 2.8% | 7.0% | · | 6.2% | · | · | · | · | ·
CS(=O)(=O)c1ccc(C(=O)OCc2nnc(-c3ccc(Cl)cc3)o2)cc1[N+](=O)[O-] | 8.3%[57.1 µM] | 1.78µM* | -2.8% | 25.1µM* | -26.8% | 5.62* | 2.24µM* | 14.6µM* | ?
SMILES | TrxR1 substrate | rTrxR1 inhibitor | Vif-APOBEC3F blk | VDR inhibitor | Vif-A3G inh | VDR confirm | VDR FP fluor | VDR bla reporter | VDR viability
CSc1ccccc1NC(=O)CCS(=O)(=O)c1nc(-c2ccc3c(c2)OCO3)cc(C(F)(F)F)n1 | 47.4% | -1.7% | 4.5% | ? | -24.8% | · | · | · | ·
O=S(=O)(c1cnc2ccccc2c1)N1CCN(c2nc(-c3cccs3)nc3ccccc23)CC1 | -0.2% | 10.8% | · | -3.3% | · | · | · | · | ·
Cc1cccc2c1-c1sc(C(=O)N(C)c3cccc(C(F)(F)F)c3)cc1CO2 | 39.8% | 77.0% | -2.4% | 7.5% | 3.5% | · | · | · | ·
Cc1ccc(NC(=O)C2=C(c3ccccc3)S(=O)(=O)CCS2(=O)=O)cc1 | 1.3% | 0.316µM* | 3.6% | ? | -7.1% | 6.31* | 8.91µM* | 6.51µM* | ?
Cc1ccc(S(=O)(=O)c2nc(-c3cccs3)oc2SC(C)C)cc1 | 9.9% | 16.8% | 4.2% | -2.1% | -5.1% | · | · | · | ·
c1ccc(Nc2nc(-c3ccoc3)nc3ccccc23)cc1 | · | · | · | 28.2µM* | · | · | · | · | ·
O=c1c(C/C=C/c2ccccc2)c(O)nc2n1CCCS2 | -9.7% | ? | 7.4% | -8.1% | -0.6% | · | · | · | ·
Cc1ccc(N2NC(=O)/C(=C\c3cc4c(cc3[N+](=O)[O-])OCO4)C2=O)cc1C | 6.0% | 17.8µM* | 6.9% | 50.1µM* | -17.4% | 11.9* | ? | ? | -21.5%

Screening data as filed in PubChem.
